The source of these data is PubChem BioAssay.

In general, inhibition refers to the drop in the measured response relative to a control, in per cent.

Values joined by “and” are separate entries in the source; they are usually repeats but may differ in a detail not shown here. Identical values can stand only once. Active and inactive are the calls of the source.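 Rule for the calls, unless noted: active = inhibition at or above 50% relative to wild type and mutant plate controls; inactive = inhibition below 50%.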 Residues, ends and D or L forms follow the SMILES beside them.

Test [1] is described as follows: inhibitors of TNFa-induced NFkB p65 translocation, primary screen, imaging, HUVEC, MLSMR starter and 10KST1 sets (AID 438;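 active = inhibition above 20% together with a positive visual image hit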;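 note: compound added about 3h40 before a 20 min TNFalpha stimulation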;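 for inhibition: signal is the nuclear over cytoplasmic p65 intensity ratio per well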). Particulars: HUVEC TNFa-induced p65 nuclear translocation; cell count: measured here: nuclei count (cytotoxicity indicator), at 2.08 µM unless noted; inhibition: at 2 µM, stronger effect = higher value unless noted.
Test [2] can be described thus: reduction of polyQ htt aggregates in cells – imaging, exon1htt(103Q)mCFP cells, high-content imaging, primary screen (AID 483;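 active = visual image review flags a hit and inhibition of aggregation exceeds 20%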;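 note: compound exposure lasted 3 days before fixation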;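 for nuclei count: percent of the per-plate median nuclei count of sample wells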). Particulars: exon1htt(103Q)mCFP cell line, aggregate imaging, at 2 µM; inhibition of aggregation: stronger effect = higher value; nuclei count: measured here: cell count, toxicity.
The nature of test [3]: endothelial E-selectin expression blockers – imaging, HUVEC, immunofluorescence, MLSMR starter and 10KST1 sets, primary screen (AID 487;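 active = visually confirmed hit in the image check and inhibition above 20%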;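 for inhibition: signal is fraction of cell area covered by stained E-selectin grains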;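 for nuclei count: 100% = median nuclei count of all wells on the same plate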). Particulars: HUVEC TNFalpha-induced E-selectin immunofluorescence imaging, at 2 µM; inhibition: stronger effect = higher value; nuclei count: measured here: cell number, toxicity.
Test [4] can be described thus: Primary imaging screen for DUSP6 inhibitors that restore phospho-Erk in transfected HeLa cells, chemical complementation (AID 609;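 active = compounds giving at least 50% inhibition in the cell-based MKP-3 phosphatase rescue imaging test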;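 for inhibition: phospho-Erk level distribution per well compared with pooled transfected vehicle control wells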). Particulars: HeLa MKP-3 transfected, phospho-Erk imaging KS statistic, at 10 µM.
Test [5] has as its target Dual specificity protein phosphatase 6 (Homo sapiens) (UniProt Q16828). The description is as above. Particulars: HeLa MKP-3 transfected, phospho-Erk imaging KS statistic, at 10 µM, stronger effect = higher value.
The target in test [6] is Voltage-gated potassium channel subunit beta-2 (Rattus norvegicus) (UniProt P62483). In words: inhibitors of rat Kvbeta2 reductase activity – biochemical, NADPH fluorescence, primary screen (AID 622;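 active = fluorescence slope higher than the sample average by over 3 SD, cut at about -0.22 in these data, passing the limit was not always enough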;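 note: slope of raw intensity against log time taken from 70 to 1610 s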). Particulars: recombinant KvBeta, 4-cyanobenzaldehyde reduction, at 10 µM, stronger effect = higher value.
Sequence of Voltage-gated potassium channel subunit beta-2 (Rattus norvegicus) (P62483 whole entry, looked up): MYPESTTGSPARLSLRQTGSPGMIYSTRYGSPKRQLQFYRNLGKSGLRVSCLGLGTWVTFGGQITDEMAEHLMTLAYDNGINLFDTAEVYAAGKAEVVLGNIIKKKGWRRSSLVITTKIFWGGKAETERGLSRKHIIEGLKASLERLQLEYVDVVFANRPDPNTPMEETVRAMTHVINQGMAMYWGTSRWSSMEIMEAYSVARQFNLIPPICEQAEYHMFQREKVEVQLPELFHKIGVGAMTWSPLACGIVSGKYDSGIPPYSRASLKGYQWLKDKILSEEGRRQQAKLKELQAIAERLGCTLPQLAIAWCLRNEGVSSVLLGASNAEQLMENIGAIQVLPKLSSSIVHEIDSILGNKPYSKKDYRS
Test [7] shares this target. The test can be described thus: enhancers of rat Kvbeta2 NADPH turnover – biochemical, NADPH fluorescence, primary screen (AID 623;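 active = NADPH fluorescence slope more negative than the mean of all samples by about 3 SD, 99.7% confidence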;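 note: fluorescence intensity change per second fitted from 20 to 320 s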). Particulars: Recombinant KvBeta, NADPH fluorescence decrease slope, 10 min; at 10 µM; stronger effect = lower value.
The target of test [8] is Muscarinic acetylcholine receptor M4 (Homo sapiens) (UniProt P08173). In words: M4-linked GIRK flux change, two-sided – cell-based, HEK293 M4/GIRK, thallium flux, BTC-AM, M4 allosteric agonist project, primary screen (AID 625;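 active = fluorescence slope after compound addition differing from the mean of all tested samples at 99.7% confidence, mostly higher but some lower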;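 note: thallium influx through GIRK channels coupled to M4 in HEK293 cells with BTC-AM dye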). Particulars: at 10 µM, actives lie on both sides.
Sequence of Muscarinic acetylcholine receptor M4 (Homo sapiens) (P08173 whole entry, looked up): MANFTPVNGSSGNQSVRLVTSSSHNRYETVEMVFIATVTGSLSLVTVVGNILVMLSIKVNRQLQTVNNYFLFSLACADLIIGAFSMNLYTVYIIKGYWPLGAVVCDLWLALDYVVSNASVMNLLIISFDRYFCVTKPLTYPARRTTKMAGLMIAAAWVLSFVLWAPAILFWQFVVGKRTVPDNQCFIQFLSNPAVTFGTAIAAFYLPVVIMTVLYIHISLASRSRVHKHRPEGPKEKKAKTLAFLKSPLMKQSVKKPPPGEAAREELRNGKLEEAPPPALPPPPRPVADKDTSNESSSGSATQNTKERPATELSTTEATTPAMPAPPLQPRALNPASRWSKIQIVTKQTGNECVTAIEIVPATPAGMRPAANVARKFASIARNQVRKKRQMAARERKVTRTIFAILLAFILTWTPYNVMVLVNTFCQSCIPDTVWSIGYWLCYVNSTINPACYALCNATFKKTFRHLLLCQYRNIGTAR
Test [9] can be described thus: inhibitors of larval lipid processing in zebrafish, primary screen, whole organism, PED6 fluorescence, gall bladder and intestine (AID 686;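 active = a full or partial loss of lipid-probe fluorescence in the fish gall bladder, intestine or both, judged by eye; inactive = no fluorescence loss, or compound toxic to the fish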;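 note: larvae 5 to 7 days old with five fish per well; signal comes from phospholipase A2 cleavage of quenched PED6 carried via bile; overnight exposure to compound and PED6 before scoring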). Particulars: Zebrafish larvae PED6 lipid processing, fluorescence scoring.
Test [10] is described as follows: loss of swimming-algae plug formation – whole organism, Chlamydomonas reinhardtii, WT vs cilia-less mutant, absorbance, 96-well, primary screen (AID 463189).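 Note: 0% = wild type cc124 cells in DMSO and 100% = ciliumless bld1 mutant cells.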 Particulars: Chlamydomonas reinhardtii gravitaxis, OD600 absorbance, 2 days; at 10 µM; stronger effect = higher value.
Test [11] is described as follows: blockers of RIG-like receptor reporter activation – cell-based, Sendai virus stimulus, luciferase, 10K MLSCN set, TLR/RLR signaling modifier project, primary screen (AID 602276;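 active = inhibition at or above 50% at 10 µM; inactive = inhibition below 50%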;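 note: firefly luciferase from ISG56 promoter only with Renilla not read in this screen; 0% = Sendai virus plus DMSO and 100% = medium plus DMSO without virus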). Particulars: HEK293 RL24 IRF3 luciferase reporter, at 10 µM, stronger effect = higher value.
Test [12] can be described thus: TLR3 IRF3 reporter activation blockers – cell-based, poly I:C stimulus, luciferase, 10K MLSCN set, primary screen (AID 602277;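 active = inhibition of the reporter signal at or above 50%; inactive = inhibition below 50%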). Particulars: HEK293-TLR3 RL24 IRF3 luciferase reporter, at 10 µM, stronger effect = higher value.
Test [13] addresses Alpha-2C adrenergic receptor (Homo sapiens) (UniProt P18825). The test can be described thus: compounds altering alpha2C-coupled GIRK flux – cell-based, HEK293 alpha2C/GIRK1/2, thallium flux, primary screen (AID 624;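 active = fluorescence slope after compound addition differing from the mean of all screened samples at 99.7% confidence, in either direction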;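 note: slope of fluorescence ratio to pre-addition baseline per second over 15 to 24 s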). Particulars: thallium flux BTC fluorescence, at 10 µM, actives lie on both sides.
Where [14] appears, read: measured here: cell density z-score.
The mark [15] stands for this setting: measured here: nuclear c-Myc green intensity z-score.
The mark [16] stands for this setting: measured here: nuclear pErk red intensity z-score, stronger effect = higher value.

Sequence of Dual specificity protein phosphatase 6 (Homo sapiens) (Q16828 whole entry, looked up): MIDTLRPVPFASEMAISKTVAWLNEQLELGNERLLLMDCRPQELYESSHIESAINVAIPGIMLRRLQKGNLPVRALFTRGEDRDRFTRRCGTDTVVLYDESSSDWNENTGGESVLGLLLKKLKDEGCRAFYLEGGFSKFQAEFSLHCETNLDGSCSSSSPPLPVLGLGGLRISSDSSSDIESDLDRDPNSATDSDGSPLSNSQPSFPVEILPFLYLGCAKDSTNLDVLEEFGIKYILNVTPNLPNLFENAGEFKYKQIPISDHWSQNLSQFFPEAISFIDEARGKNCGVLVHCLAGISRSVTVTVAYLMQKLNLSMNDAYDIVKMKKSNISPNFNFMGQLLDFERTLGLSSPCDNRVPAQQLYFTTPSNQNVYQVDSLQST
Sequence of Alpha-2C adrenergic receptor (Homo sapiens) (P18825 whole entry, looked up): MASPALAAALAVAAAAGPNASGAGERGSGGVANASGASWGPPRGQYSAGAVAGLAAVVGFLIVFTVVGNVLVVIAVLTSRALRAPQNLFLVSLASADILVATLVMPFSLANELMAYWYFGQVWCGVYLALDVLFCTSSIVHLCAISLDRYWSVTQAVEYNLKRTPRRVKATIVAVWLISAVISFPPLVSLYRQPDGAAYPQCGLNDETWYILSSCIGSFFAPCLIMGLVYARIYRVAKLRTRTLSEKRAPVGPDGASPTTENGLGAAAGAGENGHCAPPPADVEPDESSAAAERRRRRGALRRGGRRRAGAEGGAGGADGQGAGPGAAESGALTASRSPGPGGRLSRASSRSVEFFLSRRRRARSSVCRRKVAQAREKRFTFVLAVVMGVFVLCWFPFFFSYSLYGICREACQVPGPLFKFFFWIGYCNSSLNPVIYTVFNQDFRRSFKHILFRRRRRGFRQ

As to `OCCOCC#CCN1CCOCC1`, in test [1], the cell count was found to be 582. For the same molecule, the inhibition in [1] was 8.1% (inactive); in test [3] it was -167% (inactive); in [5], 17.8% (inactive); in [10] it was -6.14% (inactive); in [11], 19.2% (inactive); in test [12], 20.5% (inactive). In test [2], the inhibition of aggregation was -15.3% (inactive). Further, the nuclei count in test [2] worked out at 100%; in [3] it was 137%. Moreover, the z-score is -0.584 in [4] (setting [14]), 1.05 in [4] (setting [15]) and 0.188 in test [4] (setting [16]). Moreover, the fluorescence slope in [6] was -0.497 (inactive); in test [8], 0.006 (inactive). In [7], the NADPH fluorescence slope is -5.8e-05 (inactive). The result in test [9] was inactive.
In [1], `Cc1ccc(C)c(C2(O)CC(C)N(C)CC2C)c1` (stereo not given) came in with a cell count of 530. The inhibition in [1] is 1.6% (inactive); in [3] it was -53.3% (inactive); in [5] it was 5.35% (inactive); in test [10], -6.61% (inactive); in [11], -14.7% (inactive); in [12], 94.6% (active). The inhibition of aggregation in test [2] was -5.5% (inactive). Also, the nuclei count came to 99.7% in test [2] and 111% in test [3]. Besides, the z-score was -0.226 in test [4] (setting [14]), 0.594 in [4] (setting [15]) and -0.947 in [4] (setting [16]). In addition, the fluorescence slope in test [6] was -0.458 (inactive); in test [8], 0.00518 (inactive). For the same molecule, the NADPH fluorescence slope in [7] was -4.2e-05 (inactive). In test [9], the outcome was inactive.
Take `COP(=O)(OC)C(O)C(Cl)(Cl)Cl` (stereo not given): in [1], the cell count is 659. Besides, the inhibition in [1] is 4.7% (inactive); in [3], -58.1% (inactive); in [5] it was 23.4% (inactive); in [10] it was 12.4% (inactive); in test [11], 17.5% (inactive); in test [12], 39.8% (inactive). Also, the inhibition of aggregation in test [2] is -21.7% (inactive). Also, the nuclei count was found to be 104% in test [2] and 126% in test [3]. Besides, the figures for the z-score in test [4] (setting [14]), in test [4] (setting [15]) and in test [4] (setting [16]) were -0.465, 1.59 and 0.972, respectively. Also, the fluorescence slope in test [6] was -0.462 (inactive). In addition, the NADPH fluorescence slope in test [7] was -6e-05 (inactive). Moreover, the slope in [13] was 0.00473 (inactive). The molecule was called inactive in test [9].
The molecule `CC(C)C[C@H](NC(=O)[C@@H]1CCCN1C(=O)[C@@H](N)Cc1ccc(O)cc1)C(=O)NCC(N)=O` (H-YPLG-NH2) displayed a cell count in test [1] of 621. In addition, the inhibition is -3.8% (inactive) in test [1]; -65.3% (inactive) in test [3]; 1.48% (inactive) in test [5]; -9.78% (inactive) in [10]; 2.09% (inactive) in test [11]; 31.8% (inactive) in [12]. Also, the inhibition of aggregation in test [2] was -9.8% (inactive). In addition, the nuclei count is 103% in test [2] and 104% in [3]. Besides, the z-score is -0.734 in test [4] (setting [14]), -0.49 in [4] (setting [15]) and -1.27 in [4] (setting [16]). The fluorescence slope in test [6] was -0.471 (inactive). Further, the NADPH fluorescence slope in test [7] was -6.7e-05 (inactive). For the same molecule, in test [13], the slope is 0.00565 (inactive). In addition, the result in test [9] was inactive.
The molecule `COC1=CC(=O)OC(/C=C/c2ccccc2)C1` (stereo not given) gave a cell count in test [1] of 562. Besides, the inhibition was 0.9% (inactive) in test [1]; 1.6% (inactive) in test [3]; 25.7% (inactive) in [5]; -16.3% (inactive) in [10]; 0.4% (inactive) in test [11]; -0.629% (inactive) in [12]. Besides, the inhibition of aggregation in test [2] is 17.4% (inactive). Moreover, the results for the nuclei count in test [2] and in test [3] were 92% and 112%, respectively. The z-score in test [4] (setting [14]) is 1.47; in test [4] (setting [15]), -1.75; in [4] (setting [16]), -1.36. For the same molecule, the fluorescence slope in test [6] is -0.448 (inactive). In addition, in test [7], the NADPH fluorescence slope was -5.6e-05 (inactive). Also, the slope in [13] was 0.00584 (inactive). Moreover, the call in test [9] was inactive.
Take `Cc1ccc(-n2c(O)c(C=NCCN3CCOCC3)c(=O)[nH]c2=O)cc1`: the cell count in [1] turned out to be 536. In addition, the inhibition in [1] is -3.4% (inactive); in test [3], -76.6% (inactive); in [5], 6.04% (inactive); in test [10], -5.09% (inactive); in test [11], 15.1% (inactive); in test [12] it was 25% (inactive). Besides, the inhibition of aggregation in [2] was -17.4% (inactive). Also, the nuclei count in test [2] was determined as 117%; in test [3], 147%. The z-score was -0.809 in [4] (setting [14]), -1.16 in test [4] (setting [15]) and 1.01 in test [4] (setting [16]). The fluorescence slope in test [6] is -0.418 (inactive). In addition, the NADPH fluorescence slope in test [7] is -4.9e-05 (inactive). In [13], the slope is 0.00555 (inactive). In addition, the result in [9] was inactive.
`CN1CC[C@@]23CCCC[C@@H]2[C@@H]1Cc1ccc(O)cc13` came in with a cell count in [1] of 612. The inhibition in [1] is -2% (inactive); in test [3] it was -41.4% (inactive); in test [5] it was -3.03% (inactive); in test [10], -11.1% (inactive); in test [11], -1.46% (inactive); in test [12] it was 37.2% (inactive). The inhibition of aggregation in [2] is -9.3% (inactive). Further, the nuclei count in test [2] amounted to 78.9%; in test [3] it was 127%. The z-score was -1.02 in [4] (setting [14]), 0.228 in test [4] (setting [15]) and 2.32 in test [4] (setting [16]). Besides, the fluorescence slope in test [6] is -0.439 (inactive). Further, the NADPH fluorescence slope in [7] was 2.4e-05 (inactive). Moreover, the slope in test [13] was 0.00406 (inactive). The molecule was called inactive in test [9].
Consider `C[N+]1(C)CCN(c2ccccc2)CC1`, for which the cell count in test [1] turned out to be 637. Also, the inhibition is -3.4% (inactive) in test [1]; -66.8% (inactive) in [3]; 19% (inactive) in [5]; 7.37% (inactive) and 14.5% (inactive) in [10]; 0.511% (inactive) in test [11]; 51.8% (active) in test [12]. Moreover, the inhibition of aggregation in [2] is -27% (inactive). The nuclei count in test [2] was 102%; in test [3], 118%. The z-score in [4] (setting [14]) is 1.65; in test [4] (setting [15]) it was -1.1; in [4] (setting [16]), -0.542. The fluorescence slope in test [6] is -0.439 (inactive). For the same molecule, the NADPH fluorescence slope in [7] was -4.1e-05 (inactive). For the same molecule, the slope in [13] was 0.00481 (inactive). For the same molecule, the molecule was classed as inactive in test [9].
Molecule `C#C[C@]1(O)CC[C@H]2[C@@H]3CCC4=CC(=O)CC[C@]4(C)[C@H]3CC[C@@]21C` had a cell count in test [1] of 605. Besides, the inhibition is 4.5% (inactive) in test [1]; -96.4% (inactive) in test [3]; 19% (inactive) in test [5]; -7.99% (inactive) in [10]; 9.99% (inactive) in [11]; 37.9% (inactive) in test [12]. The inhibition of aggregation in test [2] is -1.7% (inactive). The nuclei count in test [2] worked out at 104%; in test [3] it was 120%. In addition, the z-score in [4] (setting [14]) was 0.928; in test [4] (setting [15]) it was -0.272; in test [4] (setting [16]), -0.147. Besides, the fluorescence slope in test [6] is -0.469 (inactive). Moreover, the NADPH fluorescence slope in [7] is -5.4e-05 (inactive). Moreover, the slope in test [13] is 0.00473 (inactive). In addition, in test [9], the call was inactive.
`COc1ccc(OC)c(C(O)C(C)N)c1` (stereo not given) gave a cell count in [1] of 507. For the same molecule, the inhibition in [1] is -7.1% (inactive); in [3], -75.2% (inactive); in test [5], 11.3% (inactive); in test [10], 8.38% (inactive) and -0.435% (inactive); in test [11] it was 4.62% (inactive); in test [12] it was 34.8% (inactive). Also, in test [2], the inhibition of aggregation was 7% (inactive). Besides, the nuclei count in [2] came out at 57.3%; in test [3], 108%. Besides, the z-score in test [4] (setting [14]) is -0.1; in [4] (setting [15]), 0.202; in test [4] (setting [16]), 1.18. For the same molecule, the fluorescence slope in test [6] was -0.51 (inactive). The NADPH fluorescence slope in test [7] was -2.7e-05 (inactive). Besides, the slope in test [13] is 0.0053 (inactive). In [9], the call was inactive.
